From PubChem
An excerpt weighted towards active compounds, which were near 10% of everything screened.
NIH3T3 tox – Cytotoxic Profiling in NIH 3T3 Cell Line of Diverse Libraries Using Quantitative High-Throughput Screening. 4.3% of 94,000 active. NIH 3T3 viability, CellTiter-Glo ATP luminescence, 48-72 h. Potency, µM (titrated, usually from 96.7 µM), for inactives: at the highest dose activity change, negative = cytotoxicity, most hits filed as inhibitors; note: nearly all actives have a fitted effect of over 55% in size
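Viability of NIH 3T3 cells after 48 or 72 hr compound treatment at 37 °C was assessed by CellTiter-Glo, with luminescence imaged following a 10 min room-temperature step.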
FLuc inh – Firefly luciferase inhibition profiling of diverse chemical library using quantitative high-throughput screening. purified P. pyralis luciferase, luminescence, biochemical. Potency, µM (doses to about 115 µM), most hits filed as inhibitors. 2.5% of 76,000 active; note: nearly all actives have a fitted effect of over 65% in size
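Luminescence read by CCD imaging after purified firefly luciferase (10nM final) was added to substrate buffer holding 10uM D-luciferin and 10uM ATP, pH 7.5, pre-dosed with compound.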
hNpr1 antagonist – Natriuretic polypeptide receptor (hNpr1) antagonism - Primary qHTS | 1.6% of 76,000 active | Atrial natriuretic peptide receptor 1 (Homo sapiens), P16066 | HEK293 hNpr1 GloSensor cGMP, ANP-stimulated luminescence | AID 1347048, 2019 | Potency, µM (titrated, usually from 46.3 µM), inactives show at the top dose activity change, negative = inhibition, usual class: inhibitors; calls by dose curve; note: nearly all actives have a fitted effect of over 60% in size
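HEK293 cells stably expressing human Npr1 and cGMP GloSensor pGS-40F, loaded 2 h with 2% GloSensor reagent, given compound 30 min at room temperature. Luminescence read before and 20 min after 0.1 nM hNppA.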
HEK293 tox – Cytotoxic Profiling in HEK 293 Cell Line of Diverse Libraries Using Quantitative High-Throughput Screening; 6.6% of 94,000 active; AID 1345083, 2018; Potency, µM (doses to about 115 µM), without a hit: at the highest dose activity change, negative = cytotoxicity, most hits filed as inhibitors; HEK 293 viability, ATP luminescence (CellTiter-Glo), 48-72 h; note: nearly all actives have a fitted effect of over 60% in size
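qHTS cytotoxicity; HEK 293, 250 cells/well; compound pinned; 48 or 72 hr, 37 degree Celsius, 5% CO2, 95% humidity; CellTiter-Glo, 10 min RT; luminescence (ATP).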
GPT2 inh – Primary qHTS assay for inhibitors of Glutamate pyruvate transaminase 2 (GPT2); Recombinant GPT2, coupled pyruvate oxidase/HRP Amplex Red fluorescence; 0.25% of 100,000 active; Alanine aminotransferase 2 (Homo sapiens), Q8TD30; Potency, µM (top dose mostly 57.7 µM), without a hit: at the top dose activity change, negative = inhibition, usual class: inhibitors; note: nearly all actives have a fitted effect of over 60% in size
Target sequence (Q8TD30 whole entry, looked up): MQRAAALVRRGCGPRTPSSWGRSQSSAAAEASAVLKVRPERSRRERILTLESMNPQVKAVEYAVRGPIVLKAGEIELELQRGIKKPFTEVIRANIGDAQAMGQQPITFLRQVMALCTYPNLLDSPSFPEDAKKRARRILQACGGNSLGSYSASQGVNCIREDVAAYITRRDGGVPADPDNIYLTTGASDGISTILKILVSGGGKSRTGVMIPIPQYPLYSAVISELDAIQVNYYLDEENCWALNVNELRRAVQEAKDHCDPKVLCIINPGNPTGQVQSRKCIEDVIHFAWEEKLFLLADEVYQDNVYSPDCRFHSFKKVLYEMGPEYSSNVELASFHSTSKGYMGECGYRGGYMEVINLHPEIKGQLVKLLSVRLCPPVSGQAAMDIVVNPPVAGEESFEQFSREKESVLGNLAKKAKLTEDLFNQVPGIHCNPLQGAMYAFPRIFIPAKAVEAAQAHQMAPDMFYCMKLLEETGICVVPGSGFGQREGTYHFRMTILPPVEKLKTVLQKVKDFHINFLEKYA
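Fluorescence read-out: pyruvate from GPT2 turnover coupled to pyruvate oxidase, HRP and Amplex Red (0.2mM ThPP, 0.2U/mL PO and HRP, 50uM Amplex final). Substrates 250uM a-KG, 2mM L-alanine; enzyme 10ng/uL; 30 min RT.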
* marks the source's active call; other numbers are inactive results; ! = not confirmed by another sample; [ ] = another dose, or the depositor's remark. Unless noted, calls come from the whole dose curve; as a rule, active = well fitted curve in the direction sought with a large enough effect; inconclusive = small, poorly fitted or top-dose-only effect, or another doubt; inactive = no such curve, though single readings can be large; an effect the other way counts as inactive or inconclusive. % is set by controls: 0 for no effect and ±100 for the full control effect; potency is the fitted concentration of half-maximal effect.

How did CCN(CC)C(=O)C[C@@H]1CCNC[C@@H]1Cc1cc(CC2CCCCC2)on1 do in these assays?
NIH3T3 tox: 25.1µM*; FLuc inh: inactive; hNpr1 antagonist: 2.6%[70.6 µM]; HEK293 tox: 70.8µM*; GPT2 inh: -3.3%[88.5 µM]

How did CCOC(=O)c1ccc(NC(=O)N2Cc3[nH]cnc3C[C@H]2c2nc(-c3ccc(OC(F)(F)F)cc3)no2)cc1 do in these assays?
NIH3T3 tox: 25.1µM*; FLuc inh: inconclusive; hNpr1 antagonist: -16.0%; HEK293 tox: inconclusive; GPT2 inh: -10.5%

What do the screens show for `COc1ccccc1CC(=O)N1CCCc2ncc(C(=O)Nc3ccc(OC)c(OC)c3)cc21`?
NIH3T3 tox: -23.5%; FLuc inh: inactive; hNpr1 antagonist: -0.2%; HEK293 tox: inconclusive; GPT2 inh: -7.8%

Results for Cc1ccccc1-c1cc(-c2cn[nH]c2)c2cncn2c1 ?
NIH3T3 tox: 70.8µM*; FLuc inh: inactive; hNpr1 antagonist: -22.7%[70.6 µM]; HEK293 tox: inconclusive; GPT2 inh: -4.1%[88.5 µM]

How did COc1ccc(N2CC3CCC(C2)N3Cc2cccc(-c3cccnc3)c2)cc1 do in these assays?
NIH3T3 tox: inconclusive; HEK293 tox: 39.8µM*; GPT2 inh: 6.31µM*

Results for COc1ccc(-c2ccc3c(n2)CN(CCOc2ccccc2)C(=O)CO3)cc1 ?
NIH3T3 tox: inconclusive; FLuc inh: inactive; hNpr1 antagonist: inconclusive; HEK293 tox: inconclusive; GPT2 inh: -1.2%[88.5 µM]

Results for O=C1CC2(CCN([S+](=O)([O-])c3cccc(C(F)(F)F)c3)CC2)Oc2cc(Cl)ccc21 ?
NIH3T3 tox: inconclusive; FLuc inh: inactive; hNpr1 antagonist: -0.2%; HEK293 tox: 31.6µM*; GPT2 inh: inconclusive

Results for c1ccc(-c2cc(CC3(NCC4CCCCC4)COC3)no2)cc1 ?
NIH3T3 tox: inconclusive; FLuc inh: inactive; hNpr1 antagonist: inconclusive; HEK293 tox: 100µM*; GPT2 inh: 2.8%[88.5 µM]

What do the screens show for `COc1ccc(-c2cc3c(=O)n(CCNC(=O)c4cc(F)cc(F)c4)ccn3n2)cc1`?
NIH3T3 tox: inconclusive; FLuc inh: 2µM*; hNpr1 antagonist: -19.3%; HEK293 tox: inconclusive; GPT2 inh: -11.2%

Results for CCc1ccc(NC(=O)C2CCN(C(=O)c3ncn4c3COC(c3ccc(F)cc3)C4)CC2)cc1 (centres undefined) ?
NIH3T3 tox: inactive; FLuc inh: inconclusive; hNpr1 antagonist: 1.8%; HEK293 tox: -2.4%; GPT2 inh: -6.4%

Results for COCC1CN(C)CC12CCN(C(=O)CN1CCCCCC1)CC2 (centres undefined) ?
NIH3T3 tox: -19.2%; FLuc inh: inactive; hNpr1 antagonist: -3.9%; HEK293 tox: -25.2%; GPT2 inh: -24.4%

Results for CCNC(=O)NCC1c2cc(OC)c(OC)cc2CCN1C(=O)Nc1ccc(C)cc1 (centres undefined) ?
NIH3T3 tox: -17.6%; FLuc inh: inactive; hNpr1 antagonist: 1.1%; HEK293 tox: -7.3%; GPT2 inh: inactive

How did CN(C)c1cc(=O)c2ccnc(-c3cccc(CO)c3)c2o1 do in these assays?
NIH3T3 tox: inconclusive; FLuc inh: inactive; hNpr1 antagonist: -2.8%[70.6 µM]; HEK293 tox: inactive; GPT2 inh: inactive

How did CN(C)c1ccc(-c2ccnc(N[C@H]3CO[C@H]4[C@@H]3OC[C@@H]4NC(=O)NCc3ccccc3)n2)cc1 do in these assays?
NIH3T3 tox: 22.4µM*; FLuc inh: inconclusive; hNpr1 antagonist: -12.3%; HEK293 tox: 31.6µM*; GPT2 inh: 2.0%

How did CCCc1noc(-c2cn(C3CCN(C(=O)c4ccc(OC)cc4OC)CC3)nn2)n1 do in these assays?
NIH3T3 tox: inconclusive; FLuc inh: inactive; hNpr1 antagonist: -24.9%; HEK293 tox: inconclusive; GPT2 inh: inactive

Results for COc1ccc(CN2CC3(CCN(S(=O)(=O)c4ccc(F)cc4)CC3)C2=O)cc1 ?
NIH3T3 tox: -23.0%; FLuc inh: inactive; hNpr1 antagonist: -3.9%; HEK293 tox: 89.1µM*; GPT2 inh: inactive

What do the screens show for `COCC(=O)NC1CCC12CCN(C(=O)Nc1ccc3c(c1)OCCO3)CC2` (centres undefined)?
NIH3T3 tox: inconclusive; FLuc inh: 44.7µM*; hNpr1 antagonist: -10.1%; HEK293 tox: -22.9%; GPT2 inh: -0.1%

How did CCOc1cc2c(cn1)NCCN(Cc1ccccc1OC)C2 do in these assays?
NIH3T3 tox: inconclusive; FLuc inh: inactive; hNpr1 antagonist: 5.1%[70.6 µM]; HEK293 tox: inconclusive; GPT2 inh: -10.4%[88.5 µM]

Results for O=C(c1ccc(C2CCCNC2)cc1)N1CCN(C2CCOCC2)CC1 (centres undefined) ?
NIH3T3 tox: -17.0%; FLuc inh: inactive; hNpr1 antagonist: 3.8%; HEK293 tox: -5.0%; GPT2 inh: inactive

Results for Cc1ccc(C(=O)NC2CCN(Cc3cccc(-c4ccc(F)c(F)c4)c3)CC2)cc1 ?
NIH3T3 tox: 35.5µM*; HEK293 tox: inconclusive; GPT2 inh: inactive

Results for O=C(NC1CCN(c2nccc(Nc3ccccc3F)n2)CC1)c1ccc(C(F)(F)F)cc1 ?
NIH3T3 tox: 35.5µM*; HEK293 tox: 25.1µM*; GPT2 inh: inactive

How did O=C(C1CCc2ncc(-c3ccsc3)n2C1)N1CCC(Cc2ccccc2)CC1 (centres undefined) do in these assays?
NIH3T3 tox: -27.2%; FLuc inh: inactive; hNpr1 antagonist: 4.0%; HEK293 tox: -22.0%; GPT2 inh: inactive

What do the screens show for `COc1ccc(CNC(=O)C2CCCN2Cc2cccc(-c3ccc(C)c(Cl)c3)c2)cc1` (centres undefined)?
NIH3T3 tox: 31.6µM*; HEK293 tox: 35.5µM*

Results for Cc1ccc2nc3n(c2c1)[C@@H](CNS(=O)(=O)Cc1ccccc1)COC3 ?
NIH3T3 tox: inconclusive; FLuc inh: inactive; hNpr1 antagonist: inconclusive; HEK293 tox: inconclusive; GPT2 inh: -4.5%[88.5 µM]

How did CC/C=C\CCO[C@@H]1O[C@H](CO)[C@@H](O)[C@H](O)[C@H]1O do in these assays?
GPT2 inh: -29.5%

How did COc1cccc(CN2CCOC3(CCN([S+](=O)([O-])c4c(C)noc4C)CC3)C2=O)c1 do in these assays?
NIH3T3 tox: 20µM*; FLuc inh: inactive; hNpr1 antagonist: -4.3%; HEK293 tox: -25.6%; GPT2 inh: 4.1%

Results for COCCOCC(=O)N1CCC2(CC1)CC(N(Cc1ccc(F)cc1)C1CC1)CCO2 (centres undefined) ?
NIH3T3 tox: -1.0%; FLuc inh: inactive; hNpr1 antagonist: -1.7%; HEK293 tox: -1.1%; GPT2 inh: inactive

How did C=CCN(C)C(=O)[C@@H](C)C1CC[C@@]2(C)Cc3sc(NCCCC)nc3[C@@H](C)[C@@H]2[C@H]1O (some centres undefined) do in these assays?
NIH3T3 tox: 35.5µM*; FLuc inh: inconclusive; hNpr1 antagonist: -12.6%[70.6 µM]; HEK293 tox: inconclusive; GPT2 inh: inconclusive

Results for COc1ccc(C(=O)Nc2ccc3c(N4CCOCC4)ncnc3c2)c(C)c1 ?
NIH3T3 tox: 22.4µM*; FLuc inh: inconclusive; hNpr1 antagonist: -0.2%; HEK293 tox: inconclusive; GPT2 inh: 4.0%
